Experimental data published in PubChem BioAssay (NCI).
Where “and” joins values, the source holds several entries; their conditions need not be identical. Identical values can stand only once. Compounds without any hit were thinned out: in the full panel of roughly 83,000, 20% have a hit.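 Method: cells in 96-well plates; compound added at one concentration; 48 h incubation; percent growth measured; values under 10 scored active.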 Calls of active or inactive are those of the source.

Tested on: UACC-62 melanoma
Assay: NCI-60 one-dose screen, 48 h (100 = growth as untreated, 0 = no growth, -100 = all killed)
Conditions: 10 µM unless noted
Experimental: Growth inhibition of the UACC-62 human tumor cell line is measured as a screen for anti-cancer activity. Cells are grown in 96 well plates and exposed to the test compound for 48 hours. Compounds are tested at a single concentration, which is 10^-5 M for most compounds. The reported endpoint is percent growth (GI% or GIPRCNT), where numbers from 0 - 100% represent growth inhibition, and numbers from -100% - 0 represent cell death. For example, a value of 40 represents 60% growth inhibition. A value of 0 means no net growth occurred over the course of the experiment. A value of -40 indicates 40% of cells at the beginning of the experiment died by the end of the experiment. A value of -100 means all cells are dead at the end of the experiment.
NCI-60 Human Tumor Cell Lines Screen was performed using the standard one-dose NCI protocol, which is described in more detail at https://dtp.cancer.gov/discovery_development/nci-60/default.htm.
Compounds with GIPRCNT values below 10 were considered active. Activity score was based on GIPRCNT using the following formula: […]
Score is 0 for GIPRCNT values of 100 or above, 50 for GIPRCNT values of 0, and 100 for GIPRCNT values of -100.

Compound	growth
Cc1ccc(S(=O)(=O)c2ccc3[nH]c(=O)[nH]c(=O)c3c2)cc1	92.9% (inactive)
NC(=S)N/N=C1\c2ccccc2-c2c(F)c(F)c(F)c(F)c21	93.4% (inactive)
Oc1ccccc1-c1n[nH]c(-c2ccccc2O)n1	45.8% [100 µM] (inactive) and 4.35% [100 µM] (active)
Nc1ccccc1-c1n[nH]c(=O)[nH]c1=O	89% (inactive)
Cc1ccc(C)c2c1sc1nc3nc4sc5ccccc5n4c(=N)c3c(=O)n12	120% (inactive)
CCN(CC)c1ccc2c(c1)OS(=O)(=O)N=C2	101% (inactive)
Nc1cc2c3c(cccc3c1)C(=O)N(c1ccc(OCCN3CCCC3)cc1)C2=O	-37.5% [100 µM] (active) and -91.1% [100 µM] (active)
COc1cc(-c2nc(SC(C)C)nc(Nc3ccccc3C)c2C#N)cc(OC)c1OC	97.2% (inactive)
COc1ccccc1/C=C/C(=O)/C=C/c1ccccc1O	-58.9% (active)
Brc1ccc(SCN(CSc2ccc(Br)cc2)Cc2ccccc2)cc1	92% (inactive)
CCC/C(Cl)=N\OC(=O)Nc1ccc(F)cc1	-93.4% [100 µM] (active) and -100% [100 µM] (active)
NC1=NN(c2ccccc2)C2(c3ccncc3C(=O)O)C1C(N)=NN2c1ccccc1 (stereo not given)	67.3% [100 µM] (inactive) and 18.3% [100 µM] (inactive)
O=C(Nc1ccc(Cl)c(Cl)c1)NC(CO)(CO)CO	113% (inactive)
O=C1CN2CCC1C/C2=C\c1ccnc2c(Cl)cccc12 (stereo not given)	90.5% (inactive)
Cc1ccc(S(=O)(=O)N2CCc3ccc(O)c4c3C2Cc2ccc3c(c2-4)OCO3)cc1 (stereo not given)	22.1% (inactive)
C=C(C)COC(=O)c1ccccc1C(=O)OCC1(C)CO1 (stereo not given)	92.8% (inactive)
O=C1OCC2=C1C(c1ccc3c(c1)OCO3)CC(=O)N2c1cccc(Cl)c1 (stereo not given)	102% (inactive)
O=c1c2cc(F)ccc2oc2c(NCCNCCO)nc3ccccc3c12	77.7% (inactive)
COc1cc(/C=N/NC(=O)c2cnn3c2NC(c2ccccc2)C3)ccc1OC1CCCC1 (stereo not given)	23.8% (inactive)
O=C(O)c1cnccc1-c1cc(=O)[nH]n1-c1ccccc1	17.3% [100 µM] (inactive) and 7.35% [100 µM] (active)

Compound	growth
COC(=O)[C@@]12CC[C@@H](C)[C@]3(C[C@@H](c4ccoc4)OC3=O)[C@H]1CC[C@@H]1O[C@@]12C	95.1% (inactive)
CN(C)CCNc1ccc(NCC[N+](C)(C)Cc2ccc([N+](=O)[O-])cc2)c2c1C(=O)c1ccccc1C2=O	37.1% [25 µM] (inactive) and 1.14% [25 µM] (active)
CCC1CC(C)C(O)/C=C/C=C/CC(C)OC(=O)CC(O)C(OC)C1OC1OC(C)CC(O)(C(C)=O)C1O (stereo not given)	67.6% [100 µM] (inactive) and 33.4% [100 µM] (inactive)
Cc1nc2cc(Nc3nc(N4CCOCC4)nc(N4CCN(C)CC4)n3)ccc2n1Cc1ccccc1	102% (inactive)
Cc1cc(-c2nc3ccccc3s2)ccc1N	46.1% [100 µM] (inactive) and 40.6% [100 µM] (inactive)
O=c1oc2ccccc2cc1-c1csc(N=Nc2c(O)[nH]c3ccc(Br)cc23)n1	95% (inactive)
CCN1CCN(c2nc3ccccc3c3c(=O)c4cc(F)ccc4sc23)CC1	44.1% (inactive)
Nc1cc(Br)c(-c2nnc(CCC(=O)c3nc4ccccc4[nH]3)o2)c(Br)c1	55.6% (inactive)
COc1cc(/C=N/NC(=O)c2cnn3c2NC(c2ccccc2)C3)cc(OC)c1OC (stereo not given)	57.4% (inactive)
Cc1ccccc1-n1nnc(C(=O)Nc2nc(-c3ccccc3)c(-c3ccccc3)s2)c1C	69.9% [50 µM] (inactive)
Cc1nc2cc(Nc3nc(Cl)nc(Nc4ccc(F)cc4)n3)ccc2n1Cc1ccccc1	82.4% (inactive)
NNC1=N/C(=C\c2ccco2)C(Cl)=N1	10.8% [100 µM] (inactive) and -100% [100 µM] (active)
O=C1/C(=C/c2ccc(Cl)cc2)N=C(c2ccccc2)N1CCc1cccs1	55.7% (inactive)
COc1ccc2nc(-n3nc(C)cc3C)c(-n3nc(C)cc3C)nc2c1	105% (inactive)
Cc1ccc(S(=O)(=O)N2C/C(=C\c3cc(F)cc(F)c3)C(=O)/C(=C/c3cc(F)cc(F)c3)C2)cc1	-91.1% (active)
CCCCOC(=O)C1OC(Oc2ccc3c(C)cc(=O)oc3c2)[C@@H](OC(C)=O)C(OC(C)=O)C1OC(C)=O (stereo not given in full)	97% (inactive)
CC#CC#C/C=C1/C=CC2(CCCCO2)O1 (stereo not given)	63.2% [100 µM] (inactive) and 4.56% [100 µM] (active)
COc1cc(Cn2cc(F)c(=O)[nH]c2=O)cc(OC)c1	97.5% [50 µM] (inactive)
CCOC(=O)c1cc2c(n(C)c1=O)-c1cnn(-c3ccc(OC)cc3)c1CC2	91.1% (inactive)
O=C1CC2c3cc(-c4cc5ccccc5o4)ccc3CCN2C(=O)N1c1ccccc1 (stereo not given)	81.1% (inactive)
